CF NFkB block: inhibitors of cystic fibrosis induced NF-kB; 360,000 tested, 0.86% active; inhibition, % at 5 µM; KKLEB NF-kB-GFP reporter, PAF-induced, GFP fluorescence overnight; AID 588850;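 active means at least 50% inhibition at 5 µM, scaled per plate between neutral and stimulator controls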;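 further: PAF is a Pseudomonas aeruginosa culture filtrate used as stimulus; plate controls were PAF-stimulated DMSO wells for no effect and unstimulated DMSO wells for full effect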
Peg3 prom inh-1: inhibitors of Peg3 promoter; HeLa PEG-Prom luciferase reporter, luminescence, overnight; inhibition, % at 20 µM; 360,000 tested, 1.7% active; AID 588405;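 active means inhibition of at least 50% at 20 µM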
MITF TRPM1 inh: inhibitors of MITF-driven TRPM1 promoter in melanoma cells; SK-MEL-5 TRPM1 promoter luciferase, 24 h; inhibition, % at 12.5 µM; 330,000 tested, 0.83% active;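 active means mean inhibition across replicates of 60% or more, whatever share of single replicates reaches that level; inconclusive means some that reach 60%, reason not given; inactive means mean inhibition across replicates below 60%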
B2AR ag: agonists of human beta-2 adrenergic receptor inducing internalization; P07550; Am2.2-beta2AR cells, FAP receptor internalization, flow cytometry; response, % (test concentration not listed); 340,000 tested, 0.43% active; AID 504454;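 active means response above a set limit, near 3 SD of response in nonfluorescent compounds, cut at about 42% in these data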
Target sequence (P07550 whole entry, looked up): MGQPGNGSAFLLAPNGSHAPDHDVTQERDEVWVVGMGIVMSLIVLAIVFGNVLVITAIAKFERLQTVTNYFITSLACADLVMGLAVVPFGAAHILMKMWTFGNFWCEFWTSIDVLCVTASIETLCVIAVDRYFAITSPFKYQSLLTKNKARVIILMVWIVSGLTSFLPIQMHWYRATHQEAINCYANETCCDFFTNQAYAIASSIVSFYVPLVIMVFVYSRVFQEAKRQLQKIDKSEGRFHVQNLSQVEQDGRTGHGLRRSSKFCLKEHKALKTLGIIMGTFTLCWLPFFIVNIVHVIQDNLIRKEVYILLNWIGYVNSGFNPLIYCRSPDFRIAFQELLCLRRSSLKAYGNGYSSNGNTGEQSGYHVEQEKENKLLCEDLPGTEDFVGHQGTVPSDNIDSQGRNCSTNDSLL
HIF-2a block: blocks HIF-2a reporter activity; inhibition, % at 18.8 µM; 786-0 RCC cells HIF-2a reporter, luciferase luminescence, overnight; 360,000 tested, 0.72% active;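 active means inhibition of the luminescence signal of 40% or more relative to plate controls, in a single-dose primary screen at 18.75 µM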
KKLEB tox: reduces viability of KKLEB cystic fibrosis airway cells; activity change (cytotoxicity), % at 5 µM; KKLEB CF airway cells viability, ATPlite luminescence, overnight; hits give low values; cells stimulated with P. aeruginosa culture filtrate; 360,000 tested, 0.36% active;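 active means corrected activity change at or below -50% at 5 µM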
Peg3 prom inh-2: confirmation of Peg3 promoter inhibitors | shares compounds with Peg3 prom inh-1 | HeLa PEG-Prom luciferase reporter, luminescence, overnight | inhibition, % at 20 µM | 1,300 tested, 84% active | AID 602417;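 active means at 20 µM dose, 40% or more inhibition averaged across four replicates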
* hit, by the source's call; ? = inconclusive; / = no result shown. An excerpt weighted towards active compounds, which were near 2.8% of everything screened.

SMILES | CF NFkB block | Peg3 prom inh-1 | MITF TRPM1 inh | B2AR ag | HIF-2a block | KKLEB tox | Peg3 prom inh-2
COc1ccccc1-c1csc2ncnc(Sc3nnnn3C)c12 | 10.1 | 30.9 | 2.4 | 2.4 | 19.6 | -13.5 | /
O=C(CNC(=O)c1ccc(F)cc1)N/N=C/c1cc(Br)ccc1OCc1ccccc1 | 8.4 | -6.9 | -9.8 | 8.2 | -34.1 | 0.3 | /
CC[C@H](C)Cc1cn([C@@H](CCCCN)C(=O)NCCCCCCCCCCC(=O)N2CCNCC2)nn1 | -5.7 | -4.5 | -2.2 | -9.0 | -6.9 | 5.8 | /
C[C@@H]1CCCCO[C@H](CN(C)C(=O)Nc2ccc3c(c2)OCO3)[C@H](C)CN([C@@H](C)CO)C(=O)c2cc(NS(=O)(=O)c3ccc(Cl)cc3)ccc2O1 | 13.9 | 12.4 | / | / | -1.4 | 9.0 | /
Cc1cc(N/N=C\c2ccccc2)nc(-c2ccccc2O)n1 | -25.3 | -96.8 | -5.9 | 4.5 | -166.5 | -26.9 | /
O=C(NNC(=S)Nc1ccccc1)c1cccc(Br)c1 | 1.2 | -196.4 | -6.4 | -10.2 | -281.0 | 7.4 | /
COc1ccc(-c2ccc(-c3nc4c(c(=O)[nH]c(=O)n4Cc4ccccc4)n3C)o2)c([N+](=O)[O-])c1 | 21.3 | 57.0* | 5.9 | -13.3 | 2.9 | -36.9 | 15.6
COc1ccccc1NC(=S)N(CCCN(C)C)Cc1cc2cc3c(cc2[nH]c1=O)OCO3 | 0.8 | 25.2 | 4.6 | 9.4 | 16.5 | 3.5 | /
Cc1ccc(C)c(OCC(O)CN2CCC(CN3C(=O)c4cccc5cccc(c45)C3=O)CC2)c1 (stereo not drawn) | 6.7 | 99.1* | / | -4.2 | 8.0 | -17.6 | 97.1*
CN(CCc1ccccc1)C(CCc1ccccc1)C(=O)Nc1ccc2c(c1)OCCO2 (stereo not drawn) | 0.2 | -15.4 | / | / | -75.3 | -7.2 | /
NC[C@H](Cc1ccccc1)NCCCCC1CCCCC1 | 2.1 | -11.4 | -4.8 | -1.8 | 9.1 | 2.9 | /
CCOC(=O)C1=C[C@@H](C(C)(C)C)N(S(=O)(=O)c2ccc(C)cc2)[C@H]1c1ccc(C)cc1 | 2.2 | 19.5 | / | / | -16.9 | 3.5 | /
CCc1nc2ccc(C(=O)N3CCN(C(=O)c4ccco4)CC3)cn2c1N(C)Cc1ccc(OC)cc1 | 22.6 | -4.3 | / | / | 4.8 | -18.7 | /
CC(C)CC1C(=O)N(Cc2cn(Cc3ccco3)nn2)CCS(=O)(=O)N1Cc1ccc(-c2ccc(F)cc2)cc1 (stereo not drawn) | 48.5 | 63.7* | / | / | -28.1 | -21.3 | 61.9*
Cc1c(C)c2cccnc2c2ncccc12 | 12.6 | 56.6* | 82.8* | 4.8 | -15.0 | -28.4 | 42.8*
CN1CCN(c2ccc(NC(=O)N3CCc4ccccc43)cc2)CC1 | 5.9 | 57.6* | ? | -6.7 | 27.1 | -20.3 | 50.9*
O=C(Nc1ccccc1)c1nc[nH]c1C(=O)NCCCCCCNC(=O)c1[nH]cnc1C(=O)Nc1ccccc1 | 7.4 | 61.6* | 13.2 | -4.9 | 4.7 | -7.6 | 56.8*
CC(C)(C)c1ccccc1NC(=O)Nc1nc(C(N)c2ccccc2)cs1 (stereo not drawn) | -13.3 | 17.1 | / | / | 5.5 | -2.8 | /
COc1cc(-c2cc(C(=O)Nc3cc(S(=O)(=O)N4CCOCC4)ccc3C)c3ccccc3n2)cc(OC)c1OC | 15.0 | 53.5* | -9.6 | 8.1 | 12.6 | -7.2 | 53.3*
Cc1cccc2c1-c1sc(C(=O)NCCCN3CCCC(C)C3)cc1CO2 (stereo not drawn) | 8.9 | 76.5* | 7.3 | 27.6 | -9.8 | -14.0 | 98.8*
CN(Cc1ccccc1)Cc1c(O)ccc2ccccc12 | 14.1 | 3.8 | 17.1 | -1.0 | -4.5 | -11.4 | /
COc1cc(NC(=O)c2c(F)c(F)c(F)c(F)c2F)c(OC)cc1Cl | -14.0 | 69.5* | 39.5 | 16.1 | 24.4 | 13.8 | 53.1*
O=C(CCCOc1ccc(Cl)cc1Cl)NC(Cc1ccccc1)C(=O)O (stereo not drawn) | -0.1 | 2.8 | 13.2 | -1.9 | 10.2 | 10.7 | /
NC(N)=N/N=C/c1cccc(Cl)c1Cl | -1.3 | 75.8* | -7.6 | 20.0 | -6.8 | -10.9 | 80.1*
O=C(Nc1nc(-c2ccc3ccccc3c2)cs1)c1ccc(N2C(=O)CCC2=O)cc1 | 18.0 | 55.8* | 20.4 | -10.5 | -8.6 | -12.1 | 17.2
SMILES | CF NFkB block | Peg3 prom inh-1 | MITF TRPM1 inh | B2AR ag | HIF-2a block | KKLEB tox | Peg3 prom inh-2
O=C(O)CSCC(=O)Nc1ccc(Cl)cc1C(F)(F)F | -15.8 | 8.3 | -8.9 | 3.3 | 17.1 | 6.4 | /
Cc1ccccc1Cn1cc(NC(=O)c2cc(-c3ccco3)on2)cn1 | -0.6 | -3.4 | 3.3 | -3.3 | -102.6 | -2.1 | /
CN(C)CCCN(C(=O)c1ccc(S(=O)(=O)N(C)Cc2ccccc2)cc1)c1nc2cc3c(cc2s1)OCO3 | 17.0 | 67.9* | 85.1* | 31.6 | 5.0 | -28.9 | 89.2*
Cc1nc(C)c(C(=O)N/N=C/c2cc(Br)ccc2O)s1 | 3.7 | 50.3* | 63.1* | 4.6 | 7.5 | 4.0 | 61.2*
COc1cc(/C=C/[N+](=O)[O-])ccc1OC(=O)/C=C/c1ccc(F)cc1 | -30.0 | 103.2* | 23.9 | 24.3 | 7.6 | -4.5 | 51.8*
CCOC(=O)c1cc2c(=O)n3ccccc3nc2n(C(C)C)c1=NC(=O)c1c(-c2c(F)cccc2Cl)noc1C | -20.1 | 64.5* | -0.8 | -3.6 | 19.8 | -2.8 | 43.0*
COC(=O)N(C)C[C@@H]1OCc2cnnn2CCCC(=O)N([C@H](C)CO)C[C@@H]1C | 4.2 | 4.7 | / | / | 2.6 | 7.4 | /
COC(=O)CSC1=NS(=O)(=O)c2ccccc21 | 7.3 | 73.6* | 53.5 | 4.6 | -20.6 | 2.3 | 80.5*
Cc1ccc(F)c(S(=O)(=O)NC(=O)C2(C)CCN2C(=O)COc2ccc(Cl)cc2)c1 (stereo not drawn) | -2.9 | 2.9 | / | / | 3.3 | 4.1 | /
COC(=O)[C@@]12C[C@@H](CC(=O)NCc3ccc(C)o3)C(=O)N(Cc3ccc4c(c3)OCO4)C1=CCC(C)(C)C2 | / | / | / | / | 8.5 | / | /
CCCCCCCCN1C(=O)[C@H](CC(=O)NCc2ccc(OC)c(OC)c2)C[C@@]2(C(=O)OCC)CCC=C12 | / | / | / | / | -0.8 | / | /
O=C1OC(CN2CCOCC2)CN1N=Cc1ccc([N+](=O)[O-])o1 (stereo not drawn) | 8.1 | -9.9 | -1.7 | 6.2 | -5.1 | -0.1 | /
CC(C)(C)n1nnnc1C(c1cccnc1)N1CCN(c2cccc(C(F)(F)F)c2)CC1 (stereo not drawn) | 9.0 | 0.8 | -5.0 | -2.6 | 16.2 | -1.5 | /
Cc1ccc2cc3c(N)c4c(C)ccc(C)c4nc3nc2c1 | -82.1 | 103.1* | 14.7 | 3.3 | -14.4 | -12.5 | 97.2*
CC[C@H](C)[C@@H](N)C(=O)NC[C@H]1O[C@@H](n2cnc3c(=O)[nH]c(N)nc32)[C@H](O)[C@@H]1O | -8.5 | 9.7 | / | / | 12.3 | -16.4 | /
COc1ccccc1NC(=O)c1cc(-c2cc(OC)c(OC)c(OC)c2)nc2ccccc12 | 28.6 | 54.1* | 10.8 | 29.1 | -3.1 | -11.5 | 73.9*

Source: PubChem (several laboratories)
